# Reference: PubChem BioAssay (Tox21)
# Inconclusive results are not listed. Calls of active or inactive are those of the source. The call rests on the fitted dose curve; in most records, active means well fitted activation curve with a large enough effect in the signal ratio in the repeat runs (not every such curve was filed as active); inconclusive means weak or mixed curves; inactive means flat fitted curve, though single readings scatter; the % refers to the signal ratio.
# Assay: p53 small molecule agonists, cell-based qHTS assay (AID 1963582)
# Details: HCT-116 p53RE-bla reporter, beta-lactamase FRET ratio, 16 h; series mostly up to 66 µM; activation: at the top concentration
# Excerpt: National Center for Advancing Translational Sciences [NCATS]
# Division of Preclinical Innovation [DPI]
# U.S. Environmental Protection Agency [EPA]
# National Institutes of Environmental Health Sciences [NIEHS]
# National Toxicology Program [NTP]
# U.S. Food and Drug Administration [FDA]
# p53, a tumor suppressor protein, is activated following cellular insult, including DNA damage and other cellular stresses. The activation of p53 regulates cell fate by inducing DNA repair, cell cycle arrest, apoptosis, or cellular senescence. The activation of p53, therefore, is a good indicator of DNA damage and other cellular stresses. […] The activation of the reporter gene under culture conditions can be detected by fluorescence intensity. This cell line was used to screen the Tox21 10K compound library in a 1536-well plate format and to identify agonists that activate the p53 signaling pathway.
# Tox21 Assay Protocol Summary:
# The p53RE-bla cells were dispensed at 4,000 cells/5 ul/well in 1536-well black wall/clear bottom plates using a Multidrop dispenser. After the assay plates were incubated at a 37 C/5% CO2 incubator for 5 hours, 23 nL of compounds dissolved in DMSO, positive controls or DMSO only was transferred to the assay plate by a pin tool. The plates were incubated at 37 C for 16 hours. After 1 uL of LiveBLAzerTM B/G FRET substrate was added using a Flying Reagent Dispenser, the plates were incubated at room temperature for 2 hours, and fluorescence intensity was measured by an Envision plate reader.
# On the % scale 0 is the no-effect control and ±100 the full control effect.
SMILES,Potency,activation
CCSC(=O)N1CCCCCC1,inactive,
CN(C)[C@@H]1C(=O)C(C(N)=O)=C(O)[C@@]2(O)C(=O)C3=C(O)c4c(O)cccc4[C@@](C)(O)[C@H]3C[C@@H]12,inactive,
NC(=O)CCl,,0.74% (inactive)
CC(COc1ccc(Oc2ccccc2)cc1)Oc1ccccn1 (stereo not given),,-4.08% (inactive)
C1CN2CCC1CC2,,1.25% [at 30.3 µM] (inactive)
Clc1ccc(C(Cl)(Cl)Cl)cn1,,0.789% (inactive)
COCCC#N,,1.73% (inactive)
COP(=S)(OC)Oc1ccc([N+](=O)[O-])cc1,inactive,
CN1C(=O)CN=C(c2ccccc2)c2cc(Cl)ccc21,,-1.3% [at 30.3 µM] (inactive)
O=C1CCCO1,inactive,
C[N+](=O)[O-],,0.093% (inactive)
Brc1c(Br)c(Br)c(Br)c(Br)c1Br,,2.53% [at 5.99 µM] (inactive)
CC(C)OC(=O)Nc1ccccc1,inactive,
CCC(=O)O[C@@H]1C=C2CCC3C(CCC4(C)C3CC[C@@H]4OC(=O)CC)C2CC1 (stereo not given in full),,-3.8% [at 30.3 µM] (inactive)
Nc1ccc(-c2ccccc2)cc1,inactive,
CCCN(CCC)N=O,inactive,
COC(=O)c1c(C(F)F)nc(C(F)(F)F)c(C2=NCCS2)c1CC(C)C,,-1.04% (inactive)
O=P(O)(O)CCCl,inactive,
c1cc2c(c(N3CCNCC3)c1)OCCO2,,0.391% [at 30.3 µM] (inactive)
N#Cc1ccc(O)cc1,,0.0448% (inactive)

SMILES,Potency,activation
C=C(Cl)CCl,,-0.0654% (inactive)
Nc1cc(Cl)cc(C(=O)O)c1Cl,inactive,
ClCCOCCCl,inactive,
Cc1ccc(N)cc1C,,-4.97% (inactive)
CNC(=O)NC(O)C(Cl)(Cl)Cl (stereo not given),,0.34% [at 30.3 µM] (inactive)
OCCSSCCO,,0.0526% (inactive)
CC(C)(C)OOC(C)(C)C,inactive,
N#CN=C(N)N,inactive,
CN(C)CCc1c[nH]c2cccc(OP(=O)(O)O)c12,,1.88% (inactive)
ClC1C(Cl)C(Cl)C(Cl)C(Cl)C1Cl (stereo not given),inactive,
C=CCO,inactive,
CCOP(=O)(CN(CCO)CCO)OCC,,-2.32% (inactive)
CCCCC#N,,0.646% (inactive)
CC12CC1(C)C(=O)N(c1cc(Cl)cc(Cl)c1)C2=O (stereo not given),inactive,
OCC(O)CO,inactive,
CCC1(c2ccccc2)CCC(=O)NC1=O (stereo not given),,2.94% [at 30.3 µM] (inactive)
CN1C(=O)NC(=O)C(C)(C2=CCCCC2)C1=O (stereo not given),,-2.15% [at 30.3 µM] (inactive)
CCC1(CC)C(=O)C=CNC1=O,,0.7% [at 30.3 µM] (inactive)
Cn1cc[n+](C)c1 (tested in a mixture with another compound),,-0.0916% (inactive)
Nc1c(Cl)c(Cl)nc(C(=O)O)c1Cl,,-6.12% (inactive)
